In all, about 48,000 compounds went through this assay and about 13,000 (27%) showed an effect of 50% or more. The list shows a part of the results.
These compounds were tested on Wolbachia pipientis (assay: Anti-Wolbachia Cell-Based Screen). Conditions: 5 µM.
Type: functional
Parameters: scale not given: in the data most compounds retested in dose-response had high values

| Structure (SMILES) | Percent Effect |
| --- | --- |
| CC(C)Oc1ccc(C(=O)N2CCCC2c2cnn(C)c2)cn1 (centres undefined) | 97.67% |
| CC(C)(C)n1c(NC(=O)CNC(=O)NC2CC2)nc2ccccc21 | -6.693% |
| Cc1occc1C(=O)Nc1cccc(C(=O)OCC2CCCN2)c1.Cl (centres undefined) | -3.308% |
| CC(C)(C#N)C(=O)N1CCCC(c2cc(C(F)(F)F)[nH]n2)C1 (centres undefined) | -7.065% |
| O=C(C1CC=CC1)N1CC[C@@H]2O[C@@H](COCC3CCOCC3)CC[C@@H]21 | -9.606% |
| Cc1nc(C2(NCc3c(C)nn(C)c3N3CCOCC3)CCC2)no1 | -14.17% |
| Cc1nc(CNC(=O)Nc2ccc3c(c2)CCCC(=O)N3)sc1C | 3.802% |
| CCNC(=O)N1CCC(=Cc2ccccc2)CC1 | 6.266% |
| O=C(Nc1cccc(OC(F)F)c1)C1CN(S(=O)(=O)C2CC2)C1 | 10.08% |
| CCN(CC)C(=O)[C@@H]1C[C@@H](N)CN1C(=O)c1cc2c([nH]c1=O)CCC2 | -5.971% |
| CNC(=O)COc1cccc(CNC(=O)c2c(C)noc2C)c1 | 3.18% |
| CN(C)CCn1ccc(NC(=O)NC(C)(C)c2nccs2)n1 | 4.261% |
| CC(CC(=O)Nc1ccc(C(=O)N(C)C)c(Cl)c1)n1cccc1 (centres undefined) | -5.842% |
| Cn1cc(C2CCCN2C(=O)c2cnc(C3CC3)s2)cn1 (centres undefined) | 90.11% |
| O=C1COC2(CCN(c3ncccn3)CC2)CN1c1ccsc1 | 18.21% |
| Cc1cc(CCC2CN(CC3(O)CCCCC3)CCO2)ncn1 (centres undefined) | 116.4% |
| CCS(=O)(=O)NCCCNc1ncnc2cc(F)c(F)cc12 | -7.857% |
| CC(C)C(C(=O)N1CCCN(c2cccnn2)CC1)n1cncn1 (centres undefined) | 101.3% |
| CN(C)Cc1ccnc(C2CCCN2Cc2ccncc2)n1 (centres undefined) | -6.271% |
| O=C1CCC2(CCCN(C(=O)c3ccc[nH]3)C2)CN1Cc1cccnc1 (centres undefined) | -3.42% |
| Cc1ccc(CN2CCCn3nnc(COCCN(C)C)c3C2)s1.O=C(O)C(F)(F)F.O=C(O)C(F)(F)F | -14.16% |
| CN(C)c1nc(N)nc(CN2CCC(c3nc4ccccc4o3)CC2)n1 | -47.21% |
| CSc1ccc(CN(C(=O)c2cc[nH]n2)C2CC2)cc1 | -13.27% |
| Cc1cnn(CC(=O)N2CCCN(c3ncccc3C#N)CC2)c1 | 99.25% |
| CC(=O)c1cccc(S(=O)(=O)NCC(C)(O)c2cccs2)c1 (centres undefined) | 1.748% |

| Structure (SMILES) | Percent Effect |
| --- | --- |
| CCCN1CCc2[nH]cnc2C12CCN(C(=O)CCn1cccn1)CC2 | -44.41% |
| CCc1ccc(C2COCCN2C(=O)Nc2ccc(C(N)=O)c(Cl)c2)o1 (centres undefined) | -0.9462% |
| COc1ccccc1C1(CNc2snc(Cl)c2C#N)CCOCC1 | -1.634% |
| CCCC(CNc1cc(C(C)C)nc2ccnn12)N(C)C (centres undefined) | -7.916% |
| CC(C)C(C)(C#N)NC(=O)Cn1cc(-c2ccccc2)cn1 (centres undefined) | -4.052% |
| Cc1cc(C)c(CNC(=O)N2CCCC2C(N)=O)c(=O)[nH]1 (centres undefined) | 4.239% |
| Cn1cccc1C(=O)N1CCC2(CCCN(CC3CC3)C2=O)C1 (centres undefined) | 2.832% |
| CCc1nnc2n1CCN(C(=O)c1cnc3ccccc3n1)C2 | -19.02% |
| Cn1ccc(C(=O)Nc2nc(-c3ccc(Cl)cc3)n[nH]2)cc1=O | 5.787% |
| Cc1ccc(S(=O)(=O)N2CC[C@@H]3C[C@H](NC(=O)c4n[nH]cc4Cl)[C@@H]32)cc1 | 97.43% |
| Cc1cc(C)cc(CN2CCCC2c2noc(C)n2)c1 (centres undefined) | -1.497% |
| CC(C)c1nnc(CNc2ccc(SC(F)(F)F)cc2)o1 | -0.02401% |
| COc1ccc(C(C(=O)O)N2CCN(C3CCCCC3)CC2)cc1OC (centres undefined) | -12.55% |
| CCc1nc2c(N3CCC4(CC3)CC(=O)N(CC(C)C)C4)ncnc2o1 | -4.027% |
| CCCc1noc(CS(=O)(=O)CC(=O)NC(C)CCC)n1 (centres undefined) | 14.1% |
| CNc1cc(CCNC(=O)c2cccnc2)nc(-c2ccncc2)n1 | -9.73% |
| CCN(Cc1cc(-c2ccccn2)no1)C1CCS(=O)(=O)C1 (centres undefined) | -17.52% |
| Cc1cnn(C2CCCN(C(=O)c3ccc(-n4ccnc4)cc3)C2)c1 (centres undefined) | 97.92% |
| CC(=O)NC[C@H]1COCc2nc3c(C)cccc3n21 | 4.229% |
| Cc1noc(C)c1CN1CC2(CCN(C(=O)c3c[nH]cn3)C2)CC1=O (centres undefined) | -8.686% |
| Cc1cccc(C(=O)N2CCN(C)CC2)c1NC(=O)c1ccncc1 | -3.532% |
| COc1ccc(S(=O)(=O)N2CCn3cnc(COCC4CC4)c3C2)cc1 | -5.165% |
| CC1CCN(CCNC(=O)C2CCN(C(=O)NC(C)C)CC2)CC1 | 10.9% |
| CC(=O)N1N=C(c2ccco2)OC1C(=O)NCCc1ccc(O)cc1 (centres undefined) | 112.2% |
| CCCN1CCC(N(C)C(=O)c2cc(C)nc3cc(F)ccc23)CC1 | 11.04% |

| Structure (SMILES) | Percent Effect |
| --- | --- |
| Cc1cccc(-c2nc(C)nn2CC(=O)NC(C)C2CC2)c1 (centres undefined) | 96.27% |
| CC(C)n1cnnc1CN(C)Cc1ccc(CO)o1 | -7.369% |
| O=C(CCSc1ccc(F)cc1)NS(=O)(=O)c1ccc2c(c1)OCCO2 | 5.18% |
| CCCc1nn(Cc2csc(C(C)C)n2)c(=O)o1 | -6.237% |
| CN(C(=O)CCc1ccsc1)S(C)(=O)=O | -3.197% |
| COc1cc(N2CCC3(CC2)CC(N2CCOCC2)C3)ncn1.O=C(O)C(F)(F)F | -37.73% |
| Cn1cnc(-c2nc(C(=O)NCC3CCCO3)c3ccccn23)c1 (centres undefined) | -2.484% |
| O=C(O)C(F)(F)F.O=C(O)C(F)(F)F.c1cncc(C2COC3(CCN(Cc4nccs4)CC3)C2)c1 (centres undefined) | 106.4% |
| Cc1cccnc1CNCC1(O)CCCN(CC2CCCCC2)C1=O (centres undefined) | -7.545% |
| COCCCNC(=O)C(C)n1nc(-c2ccco2)cc(N)c1=O (centres undefined) | 133.4% |
| CC(Cn1ccnc1)NC(=O)NCCN1CCc2ccccc2C1 (centres undefined) | 3.376% |
| COc1cccc2c1ccn2CCC(=O)NCCCC(=O)O | 22.13% |
| COCC1CCN(CCOc2ccc(C#N)cc2OC)CC1 | -11.6% |
| CNC(=O)COc1ccc(CNCc2ccc(F)cc2F)cc1 | -7.839% |
| CC(C)c1nc(C(=O)N2CCCC(N)CC2)cs1 (centres undefined) | -4.509% |
| Cc1ccc(N2CCC3(CCCN(C(=O)c4cccnc4)C3)C2)nn1.O=C(O)C(F)(F)F (centres undefined) | -9.172% |
| Cc1nnsc1C(=O)N1CCCC(n2nnc3cc(F)ccc32)C1 (centres undefined) | 86.87% |
| Cn1nnc(NCc2ccc(OCc3ccc(Cl)cc3)cc2)n1 | 101.9% |
| Cc1cn(Cc2ccc(F)cc2)nc1N | 105.5% |
| Cn1cnnc1CCNC(=O)c1ccccc1OC1CCC1 | -17.05% |
| CCc1c(C(=O)N2CCN(c3ncccn3)CC2)cnn1C(C)(C)C | 6.599% |
| Cc1cnn(CCNCCCOc2ccccc2)c1 | 2.655% |
| O=C(c1ccc(N2CCCC2)nn1)N1CCc2ccccc21 | 13.46% |
| Cn1cc(Br)cc1C(=O)NCC(C)(O)c1ccsc1 (centres undefined) | -10.72% |
| COCCN1CCc2ncnc(OC(C)C)c2CC1.O=C(O)C(F)(F)F | 107.2% |

| Structure (SMILES) | Percent Effect |
| --- | --- |
| O=C(CC1CCC2(CC1)CCN(Cc1nccs1)CC2)N1CC=CC1 | 106.8% |
| OCC(O)CN(CCN1CCOCC1)Cc1ccco1 (centres undefined) | 99.07% |
| Cc1cccc(CNCc2c(C)nn(C)c2N2CCOCC2)n1 | -8.764% |
| CCNC(=O)[C@@H]1C[C@@H](NC(=O)c2ccsc2)CN1CCCSC | 107.8% |
| COCC(=O)N1CC(=O)c2sc(Nc3ccc(F)cc3F)nc2C1 | 92.12% |
| O=C(NCCNc1ccccn1)NC1CCOC2(CCCCC2)C1 (centres undefined) | -19.85% |
| CCN(C)C[C@@H]1CN(S(=O)(=O)c2cccc(C#N)c2)C[C@@H]1CO | -4.035% |
| N[C@@H](Cc1c[nH]cn1)C(=O)N1CCC(Oc2ccc(F)cc2)CC1 | 142.9% |
| COCCN1CCOCC12CCN(C(=O)Cc1cccs1)CC2.O=C(O)C(F)(F)F | 7.053% |
| Cc1ccc(CN2CCC3(CCN(S(=O)(=O)c4ccccc4)C3)C2)o1 (centres undefined) | -12.36% |
| O=C(Nc1cccc(-c2cscn2)c1)N1CCC2(CC1)CC(O)CO2 (centres undefined) | -8.053% |
| O=C(c1cc2c([nH]c1=O)CCC2)N1CCCC1c1ccc(F)cc1 (centres undefined) | 20.74% |
| Cc1ncsc1-c1nnc(C2CCN(Cc3ccc(Cl)cc3)CC2)o1 | 113.6% |
| CC(C)C(=O)N1Cc2ccccc2CC2(CCCCN2C)C1 (centres undefined) | 96.75% |
| COc1cccc(OC)c1CN1CCC2(CC(Nc3ccncn3)C2)C1 (centres undefined) | 4.398% |
| Cc1cc(C(=O)N2CCCCC2C)ccc1NCC(=O)N1CCOCC1 (centres undefined) | -5.879% |
| Cc1nn(C)c(C)c1CN(Cc1cccn1-c1cccnc1)C(C)C | -3.784% |
| CN1CCN(c2nc(-c3cnn(C)c3)cs2)CC1 | 4.898% |
| COc1ccc(CNC(=O)c2cc3c(nc2O)CCC(C)C3)cc1 (centres undefined) | -13.47% |
| COCCNC(=O)NC(C)COc1ccc(F)cc1F (centres undefined) | 119.4% |
| CCS(=O)(=O)N1CCC2(CN(Cc3ccc(C)o3)C2)C1 | -24.8% |
| COc1ccc(C(C)NCc2nnc(C)s2)cc1F (centres undefined) | -18.95% |
| Cc1c(CN2CC[C@@H](N3CCC(O)CC3)[C@H](O)C2)[nH]c2ccc(F)cc12 | 105.6% |
| Cc1ccnc(N2CCN(C[C@]3(O)CCCN4CCCC[C@@H]43)CC2)c1 | -8.166% |

Source: ChEMBL document CHEMBL3988442, “University of Dundee, Small-Polar-MMV Screening Library” (2021)
